Calls of active or inactive are those of the source.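 The calls were made as follows, unless noted: active = mean z-score across replicates of 1.96 or higher in either the MELAS or the Rieske mutant cell line; inactive = the rest.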
Columns and labels:
[1] = sensitizers of A549 cells to miR-34 induction, primary screen, imaging, A549 dox-inducible miR-34, nuclei and caspase counts (AID 1347080;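 active = compounds whose cell count with miR-34 switched on is under 0.7 times the count with it off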; also: test concentration not given here); settings: A549 miR-34 inducible, Hoechst nuclei count, 48 h
[2] = survival rescue of mitochondrial mutant cells in low glucose, primary screen, MELAS cybrids, Rieske KO mouse fibroblasts, CellTiter-Glo (AID 1508586);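 also: test concentration not given here; z relative to plate mean and SD of compound and empty wells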
[3] = viability rescue of complex I mutant cybrids, primary screen, cell-based, galactose medium, ATP luminescence (AID 1645843;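 active = z-score of at least 1.8 in each of two replicates, scored against plate mean and spread of sample wells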;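 also: positive z means more ATP and so rescue of galactose-driven cybrid death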); settings: complex I mutant cybrid cells, 72 h, stronger effect = higher value
[4] = stronger effect = lower value, cell number ratio, induced over uninduced
[5] = measured here: relative caspase fold change +Dox/-Dox
[6] = measured here: total cells with miR-34 induction, stronger effect = lower value
[7] = measured here: total cells without miR-34 induction
[8] = MELAS cybrid survival, CellTiter-Glo 48 h, stronger effect = higher value
[9] = Rieske KO mouse fibroblast survival, CellTiter-Glo 72 h

SMILES	fold change [1, 4]	fold change [1, 5]	cell count [1, 6]	cell count [1, 7]	z-score [2, 8]	z-score [2, 9]	z-score [3]
COc1cccc2c(=O)n(Cc3ccc4nonc4c3)cnc12	0.912 (inactive)	1.93	8180	8980	0.215 (inactive)	-0.341	-0.545 (inactive)
Cc1nn(C)cc1-c1ccnc(NC2CCOC(C)(C)C2)n1 (stereo unspecified)	0.847 (inactive)	2.06	8460	9990	-0.0523 (inactive)	-0.494	-0.56 (inactive)
O=C(CC(=O)C(F)(F)F)c1cccs1	0.883 (inactive)	0.164	8190	9270	-1.06 (inactive)	0.275	-0.485 (inactive)
O=C1CN(c2ncnc3nc[nH]c23)CCN1CCc1ccccc1	0.93 (inactive)	1.88	8450	9080	-0.834 (inactive)	-0.816	-0.58 (inactive)
O=C(O)Cc1c[nH]c2ccccc12	0.913 (inactive)	0.9	8300	9090	-0.643 (inactive)	-0.265	0.49 (inactive)
CCc1nc(NC(=O)NCCc2nc(-c3ccc(C)cc3)no2)nn1C	0.835 (inactive)	1.88	7240	8670	1.58 (inactive)	-0.075	2.27 (active)
O=C(O)COc1cccc2ccccc12	0.847 (inactive)	0.59	7750	9150	-0.276 (inactive)	0.135	0.555 (inactive)
NC(=O)NC(Cc1ccccc1)C(=O)O (stereo unspecified)	0.889 (inactive)	0.725	8700	9790	-0.32 (inactive)	-0.255	0.66 (inactive)
COc1ccc(CN2CCN(c3cc(C)nc(N)n3)CC2=O)cc1	0.879 (inactive)	1.5	8130	9240	0.162 (inactive)	0.559	-0.615 (inactive)
O=C(O)CCCNC(=O)NC1CCCCC1	0.89 (inactive)	0.215	8970	10100	0.354 (inactive)	-0.267	0.455 (inactive)
COc1ccccc1Cn1ncc2[nH]c(-c3ccccc3OC)nc21	0.835 (inactive)	1.7	7580	9090	-0.341 (inactive)	-0.0244	2.62 (active)
CC(=O)NC(CCCN=C(N)N)C(=O)O (stereo unspecified)	0.897 (inactive)	0.717	8640	9630	-1.33 (inactive)	-0.192	0.785 (inactive)
COc1ccc(CSc2nnc(-c3ccc4c(c3)OCO4)o2)cc1F	0.89 (inactive)	0.327	8570	9630	0.835 (inactive)	-0.403	1.06 (inactive)
Fc1cccc(F)c1-c1nc2c(cnn2Cc2cccs2)[nH]1	0.88 (inactive)	2.16	8590	9770	-0.231 (inactive)	0.598	-0.555 (inactive)
CC(O)Cc1cn(C2CCN(c3ncnc4nc[nH]c34)CC2)nn1 (stereo unspecified)	0.957 (inactive)	0.915	8270	8650	-0.102 (inactive)	-1.64	-0.52 (inactive)
COc1ccc(CN(C)C(=O)Nc2nc(-c3ccccc3)ns2)cc1	0.886 (inactive)	1.46	6810	7690	-0.0703 (inactive)	0.35	0.77 (inactive)
COc1cc(F)ccc1C(=O)N1CCc2[nH]nc(Cc3ccccc3)c2C1	0.845 (inactive)	1.46	6700	7930	0.33 (inactive)	0.986	-0.125 (inactive)
COc1cccc(OC)c1-c1ccc(C(=O)Nc2cccnc2)o1	0.893 (inactive)	2.2	7930	8880	0.0755 (inactive)	0.502	-0.555 (inactive)
Nc1nc(-c2ccc(O)cc2)cs1	0.871 (inactive)	0.369	7600	8730	-0.885 (inactive)	0.17	0.145 (inactive)
CC(C)(C)C(=O)Nc1ccc2c(c1)CC(=O)N2	0.817 (inactive)	1.77	8370	10200	0.0898 (inactive)	0.0111	-0.52 (inactive)
Nc1nc2cc(C(=O)N3CCN(C(=O)c4ccco4)CC3)ccc2s1	0.879 (inactive)	1.74	8870	10100	-0.277 (inactive)	-0.24	-0.565 (inactive)
O=C(NCCOc1cccnc1)c1ccc2ncsc2c1	0.858 (inactive)	1.5	7900	9210	0.0996 (inactive)	-0.557	-0.56 (inactive)
Cc1cnc(NCCCn2cccn2)nc1-c1cnn(C)c1	0.862 (inactive)	1.64	9190	10700	-0.223 (inactive)	-0.0144	-0.51 (inactive)
O=C(Cn1nc(Cc2ccccc2)c2ccccc2c1=O)NCCc1ccco1	0.937 (inactive)	0.881	8560	9130	1.48 (inactive)	0.664	-0.33 (inactive)

SMILES	fold change [1, 4]	fold change [1, 5]	cell count [1, 6]	cell count [1, 7]	z-score [2, 8]	z-score [2, 9]	z-score [3]
NCCC(O)C(=O)NC1CC(N)C(OC2OC(CN)C(O)C(O)C2O)C(O)C1OC1OC(CO)C(O)C(N)C1O (stereo unspecified)	0.888 (inactive)	0.936	8210	9240	-1.15 (inactive)	-0.0039	0.985 (inactive)
Cc1nsc(NC(=O)N2CCCC(C)(O)C2)n1 (stereo unspecified)	0.901 (inactive)	0.878	9190	10200	-0.195 (inactive)	-0.423	-0.565 (inactive)
OB(O)c1ccccc1	0.876 (inactive)	0.386	7850	8950	-0.818 (inactive)	0.216	0.615 (inactive)
CCc1nc(NC(=O)N(C)Cc2cccc(-n3cccn3)c2)nn1C	0.843 (inactive)	1.39	7990	9480	0.262 (inactive)	-0.471	-0.535 (inactive)
Cc1nn(C)c(C)c1-c1ccnc(N2CCCC2c2nc(-c3cccnc3)no2)n1 (stereo unspecified)	0.869 (inactive)	1.21	6880	7910	-0.00142 (inactive)	0.462	-0.385 (inactive)
CC(=O)c1sc(Nc2ccccc2)nc1C	0.911 (inactive)	0.648	8310	9120	3.09 (active)	-0.213	0.63 (inactive)
Cc1nsc(NC(=O)N2CCC(C(O)CC(C)C)CC2)n1 (stereo unspecified)	0.832 (inactive)	2.21	6540	7860	0.507 (inactive)	-0.186	-0.63 (inactive)
COc1cccc(-c2noc(Cc3ccc4c(c3)OCO4)n2)c1	0.929 (inactive)	1.11	9000	9680	0.523 (inactive)	0.163	2.67 (active)
COc1ccc(N2CCN(c3ncnc4sccc34)C(C)C2=O)cc1 (stereo unspecified)	0.791 (inactive)	1.18	6180	7810	-0.528 (inactive)	-0.443	-0.505 (inactive)
Cc1nn(C)cc1-c1ccnc(NCc2nc(-c3ccccc3)no2)n1	0.84 (inactive)	1.25	7970	9490	-0.588 (inactive)	1.31	0.09 (inactive)
Nc1nc(-c2ccoc2)c2[nH]cnc2n1	0.933 (inactive)	1.81	9520	10200	-0.0543 (inactive)	-0.319	-0.485 (inactive)
CCc1nc(NC(=O)NC(c2ccccc2)c2ccco2)nn1C (stereo unspecified)	0.878 (inactive)	0.916	8500	9680	-0.443 (inactive)	0.186	1.04 (inactive)
CN1CCN(Cc2ccc3sccc3c2)CC1CCO (stereo unspecified)	0.86 (inactive)	1.5	8240	9580	0.0101 (inactive)	-0.424	-0.48 (inactive)
Nc1ncccc1OCc1ccccc1	0.764 (inactive)	0.403	7870	10300	-0.968 (inactive)	-0.912	-0.165 (inactive)
CC(c1cccc(O)c1)N(C)C (stereo unspecified)	0.895 (inactive)	0.805	8630	9640	-0.0784 (inactive)	-0.273	0.205 (inactive)
COc1cccc2ccc(-c3nnc4ccccn34)nc12	0.871 (inactive)	1.83	7320	8400	-0.646 (inactive)	0.957	-0.595 (inactive)
CCCn1ncc(-c2ccnc(NC3CC(C)(C)NC(C)(C)C3)n2)c1C	0.919 (inactive)	0.965	8450	9200	0.278 (inactive)	0.593	0.33 (inactive)
COc1ccc(C(=O)Nc2c(Cl)cncc2Cl)cc1OC1CCCC1	0.898 (inactive)	0.397	7850	8740	0.807 (inactive)	0.781	0.215 (inactive)
CN(C)c1ccc(N=Nc2ccccc2C(=O)O)cc1	0.742 (inactive)	0.761	2520	3400	-1.2 (inactive)	0.626	-0.36 (inactive)
Cc1nsc(NC(=O)N2CCCCC2c2nc(C(C)C)no2)n1 (stereo unspecified)	0.906 (inactive)	1.98	9100	10000	-0.274 (inactive)	-0.381	-0.525 (inactive)
O=c1cc(-c2ccccc2)oc2ccccc12	0.858 (inactive)	0.735	7170	8370	2.28 (active)	0.116	1.36 (inactive)
CC(C)=CCn1cnc(=N)c2[nH]cnc21	0.911 (inactive)	0.79	8970	9850	-0.546 (inactive)	-0.741	1.17 (inactive)
Cc1ccc2c(-c3ncnc4scc(C)c34)cccc2n1	0.882 (inactive)	1.37	6650	7540	-0.275 (inactive)	-0.173	2.45 (inactive)
COc1cc(F)c(-c2nc3c(cnn3Cc3cccs3)[nH]2)c(F)c1	0.818 (inactive)	1.31	6350	7760	-0.593 (inactive)	-0.339	2.49 (active)

— PubChem BioAssay
